Screening results as filed in PubChem BioAssay.
D3 antag – qHTS of D3 Dopamine Receptor Antagonist: qHTS; D(3) dopamine receptor (Homo sapiens), P35462; D3R cells, DiscoveRx beta-arrestin luminescence, antagonist mode; stronger effect = lower value; max response, negative = inhibition, %; actives 2.5% (n = 360,000); AID 652054, 2013; in the data active = max response below about -50%; inconclusive = no clear call, values can overlap the other calls
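Cells plated overnight at 1500 cells/well, then exposed to library compounds with dopamine controls for 90 minutes at 37 degrees C. DiscoveRx reagent added for 30–60 minutes at room temperature; luminescence read, quantitative HTS format.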
LDHA inh – qHTS assay for inhibitors of human lactate dehydrogenase | L-lactate dehydrogenase A chain (Homo sapiens), P00338 | purified LDHA, NADH/diaphorase-resazurin fluorescence; stronger effect = lower value | activity change, % (values are at about 110 or 230 µM) | actives 0.15% (n = 480,000); in the data active = activity change below about -30%; inconclusive = mostly about -25% to -30%
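Resorufin fluorescence (ex540/em590), read at 0 and 20 min after diaphorase/resazurin addition, reports the NADH left after a 5 min room-temperature reaction of 2 nM human LDH5 with 0.06 mM NADH and 0.2 mM pyruvate.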
PI5P4Ka inh – qHTS for Inhibitors of phosphatidylinositol 5-phosphate 4-kinase (PI5P4K); actives 1.2% (n = 330,000); Phosphatidylinositol 5-phosphate 4-kinase type-2 alpha (Homo sapiens), P48426; PI5P4Kalpha enzyme, ADP-Glo luminescence, 60 min; stronger effect = lower value; max response, %; active = max response of -50% or lower; inconclusive = between -30% and -50%; inactive = -30% or higher; also: value at the top dose of about 77 µM
Target sequence (P48426 whole entry, looked up): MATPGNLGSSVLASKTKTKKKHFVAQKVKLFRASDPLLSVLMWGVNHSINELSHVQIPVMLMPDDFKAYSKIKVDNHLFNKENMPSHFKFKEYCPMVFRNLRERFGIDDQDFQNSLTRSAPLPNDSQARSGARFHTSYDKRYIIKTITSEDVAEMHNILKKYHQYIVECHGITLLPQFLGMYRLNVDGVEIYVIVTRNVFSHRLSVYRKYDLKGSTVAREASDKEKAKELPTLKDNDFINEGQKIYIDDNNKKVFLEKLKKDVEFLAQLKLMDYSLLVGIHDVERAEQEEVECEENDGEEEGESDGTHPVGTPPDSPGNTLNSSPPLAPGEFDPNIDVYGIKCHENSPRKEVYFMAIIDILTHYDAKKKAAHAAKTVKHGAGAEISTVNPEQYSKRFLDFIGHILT
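Quantitative HTS of the MLSMR library against PI5P4Kalpha with substrate. ATP added last at 5 microM final; room temperature, 60 minutes. Remaining ATP depleted, ADP converted and read as luminescence.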
DRD3 agonist – qHTS of D3 Dopamine Receptor Agonist: qHTS. D(3) dopamine receptor (Homo sapiens), P35462. D3R DiscoveRx beta-arrestin cells, luminescence, 90 min. max activation, %. actives 0.58% (n = 410,000). AID 652048, 2013; in the data active = max activation above about 30%
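Agonist mode: compounds and dopamine controls were applied to plated cells for 90 min at 37 degrees C after an overnight attachment at 1500 cells/well. Luminescent read-out followed 30 - 60 minutes at room temperature with DiscoveRx detection reagent.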
PI4K2A inh – qHTS for small molecular inhibitors of PI4K2A. Phosphatidylinositol 4-kinase type 2-alpha (Homo sapiens), Q9BTU6. purified PI4K2A, ADP-Glo luminescence, 1 h; stronger effect = lower value. activity change, negative = inhibition, % at 76.9 µM. actives 0.13% (n = 420,000). AID 1346378, 2018; in the data active = activity change below about -50%; inconclusive = mostly about -30% to -49%
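Compounds are screened against recombinant PI4K2A using PI as substrate and ATP, the latter dispensed at 300 microM. Reactions run one hour at ambient temperature before ADP-Glo detection; full inhibition defined by wells lacking enzyme.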
Of the large screens only hits and unclear results are named; the others gave an inactive call; ! = not active in a repeat. Shown are actives, neighbours in structure and some others; about 3.3% of the full set was active somewhere.

Cc1nn(CCC(=O)NCc2ccc(N(C)C)cc2)c(=O)c2nn(-c3ccccc3)c(C)c12	none
COC(=O)C1=C(C)OC(N)=C(C#N)C1c1ccccc1 (configuration not stated)	none
CCOc1ccc(C2C(C#N)=C(SCC(=O)Nc3cccc(C)c3)NC3=C2C(=O)CCC3)cc1 (configuration not stated)	none (no result: D3 antag, PI5P4Ka inh, DRD3 agonist, PI4K2A inh)
Clc1cccc2c3c([nH]c12)CCNC3	D3 antag -60.1
COc1ccc(N(C)S(=O)(=O)c2cccc(C(=O)Nc3ccc4oc(C)nc4c3)c2)cc1	none (no result: D3 antag, PI5P4Ka inh, DRD3 agonist, PI4K2A inh)
Nc1cc2c(cc1C(=O)c1ccccc1)OCCO2	D3 antag -60
Cc1cc(C)n(-c2nc3ccccc3nc2Nc2ccc(Cl)cc2Cl)n1	DRD3 agonist 57.6 (no result: D3 antag, PI5P4Ka inh)
Cc1ccc2nc(Nc3ccccc3)c(-n3nc(C)cc3C)nc2c1	none (no result: D3 antag, PI5P4Ka inh, DRD3 agonist, PI4K2A inh)
O=C(/C=C/N1CCC(CCCC2CCN(/C=C/C(=O)C(F)(F)F)CC2)CC1)C(F)(F)F	none (no result: D3 antag, PI5P4Ka inh, DRD3 agonist, PI4K2A inh)
COc1ccc(CCNC(=S)NC2CCN(Cc3ccccc3)CC2)cc1	D3 antag -83.3
O=C(CSCc1ccc(F)cc1)N1CCN(c2ccc(Cl)cc2)CC1	DRD3 agonist 80.3 (no result: D3 antag, PI5P4Ka inh)
Cc1ncc(CN)c(C)c1N	none (no result: D3 antag, PI5P4Ka inh, DRD3 agonist, PI4K2A inh)
Cc1cccc(Nc2nc(N)c([N+](=O)[O-])c(N3CCCC(C)C3)n2)c1 (configuration not stated)	none
C/C(=N\NC(=S)Nc1cccc(C)c1)c1ccccc1	D3 antag -51.5
O=C1c2ccccc2C(=O)c2c(NCCCN(CCO)CCO)cccc21	D3 antag inconclusive
O=C(O)CC1S/C(=N/N=C/c2ccc(-c3ccc(Cl)cc3[N+](=O)[O-])o2)NC1=O (configuration not stated)	D3 antag -76.6, PI5P4Ka inh -52.4
COc1ccc2c(c1)c(C(C(=O)O)N1CCN(c3ccc(C)cc3C)CC1)cn2CCC(=O)O (configuration not stated)	none (no result: D3 antag, PI5P4Ka inh, DRD3 agonist, PI4K2A inh)
COc1ccc(C(=O)N2CCc3cc4c(cc3C2C)OCCCO4)cc1 (configuration not stated)	DRD3 agonist 44
COC(=O)c1ccc(CC(=O)c2ccc(O)cc2O)o1	none
Cc1ccc(C(=O)NC(=S)Nc2cccc(NC(=O)c3ccccc3)c2)cc1[N+](=O)[O-]	D3 antag -67.5
OCC1(Cc2ccccc2)CCN(Cc2cccc(F)c2F)CC1	D3 antag -129.5
O=C(Nc1ccc(OC2CCCC2)cc1)c1ccncc1	none (no result: D3 antag, PI5P4Ka inh, DRD3 agonist, PI4K2A inh)
N#CC1=C(N)Oc2n[nH]c(-c3cccnc3)c2C1c1ccc([N+](=O)[O-])o1 (configuration not stated)	PI5P4Ka inh -58.9
Cc1nc2ccc(C(=O)NC3CC(C)(C)NC(C)(C)C3)cc2nc1C	none (no result: D3 antag, PI5P4Ka inh, DRD3 agonist, PI4K2A inh)
CCCC1CCC(c2ccc(-c3ccc(CC)cn3)cc2)CC1C (configuration not stated)	none (no result: D3 antag, PI5P4Ka inh, DRD3 agonist, PI4K2A inh)
CCOC(=O)C1(Cc2ccccc2C(F)(F)F)CCN(C(C)CCn2cccn2)CC1 (configuration not stated)	D3 antag -50.5
COc1ccccc1N1CCN(C(C)C(=O)N2CC(C)OC(C)C2)CC1 (configuration not stated)	LDHA inh -39
CCC(C#CCN1CCCC1)(CC)OCCC#N	none (no result: D3 antag, PI5P4Ka inh, DRD3 agonist, PI4K2A inh)
Cc1nn2c(=S)[nH]nc2[nH]c1=O	PI5P4Ka inh -53.4
S=c1[nH]nc(NCCCN2CCOCC2)s1	PI5P4Ka inh -69
O=C1c2cccc(O)c2C(=O)c2c(O)cc(CO)cc21	none
CCN(CC)C(=O)CC[C@H]1CC[C@]2(CCCN(Cc3ccncc3)C2)O1	none (no result: D3 antag, LDHA inh, PI5P4Ka inh, DRD3 agonist)
CC(Sc1nnc2ccccn12)C(=O)Nc1ncc(Cl)cc1Cl (configuration not stated)	D3 antag -50.2
O=C(Nc1ccccc1)NC1CCN(Cc2nnnn2C2CCCCC2)CC1	D3 antag -69.8 (no result: PI5P4Ka inh)
CC1Cc2ccccc2N1C(=O)Cn1cc(C(F)(F)F)ccc1=O (configuration not stated)	D3 antag -117
CCCCNc1c(-c2ccc(SC3CCCCC3)cc2)nc2ccccn12	DRD3 agonist 72!
CC(=O)Nc1ccc(NC(=O)c2cccc(Oc3ccccc3)c2)cc1	D3 antag -50.7
CC1c2cc3c(cc2CCN1C(=O)c1ccc(Br)cc1)OCCCO3 (configuration not stated)	none
CCOc1ccc(-c2nc(CSCC(=O)NCc3cccnc3)c(C)o2)cc1	none (no result: D3 antag, PI5P4Ka inh, DRD3 agonist, PI4K2A inh)
S=C(Nc1ccc(Cl)cc1)c1nc2ccccc2s1	none
Cc1ccccc1C(=O)NNC(=S)NC(=O)c1ccc(Cl)cc1Cl	none (no result: PI5P4Ka inh)
Cc1cccc(C(=O)Oc2ccc(/C=N/NC(=O)c3cc(O)cc(O)c3)cc2)c1	PI5P4Ka inh -77
CCC(C(=O)NCCCN(CC)Cc1ccccc1)n1nc(C)c2sc3ccccc3c2c1=O (configuration not stated)	D3 antag -84
O=C(NNC(=S)Nc1ccccc1)Nc1ccccc1	none
O=C(CN1CCN(Cc2ccccc2)CC1)c1ccccc1	none
COc1ccccc1/C=C/C(=O)c1cc(Br)ccc1OC(=O)c1ccco1	D3 antag -56.5
Cc1ccccc1NC(=O)CN1C(=O)S/C(=C\c2ccc(-c3cc(C(=O)O)ccc3C)o2)C1=O	D3 antag inconclusive, PI5P4Ka inh -79
Clc1ncccc1-c1nc2ccccc2s1	none
Cc1nn(CC(C)C)c2sc(C(=O)Nc3cccc(S(=O)(=O)N(C)C)c3)cc12	none (no result: D3 antag, PI5P4Ka inh, DRD3 agonist, PI4K2A inh)
CCC(C(=O)NCCc1ccc(SC)cc1)n1nc(C)c2c(C)n(-c3ccc(C)cc3)nc2c1=O (configuration not stated)	none (no result: D3 antag, PI5P4Ka inh)
COc1ccc(Br)cc1CN1CCCC(C(=O)N2CCCCCC2)C1 (configuration not stated)	D3 antag inconclusive, LDHA inh -32.9
CC(Oc1ccc(Cl)c(Cl)c1)C(=O)NN (configuration not stated)	none (no result: D3 antag, PI5P4Ka inh, DRD3 agonist, PI4K2A inh)
OC1(c2ccc(Cl)cc2)CCN(Cc2cn[nH]c2-c2ccccc2)CC1	D3 antag -97.6
COc1cccc(C(=O)Oc2ccc3c(=O)c(-c4ccc(OC)c(OC)c4)c(C)oc3c2)c1	none (no result: D3 antag, PI5P4Ka inh, DRD3 agonist, PI4K2A inh)
CCc1nc(Nc2ccc(N3CCN(C(C)=O)CC3)cc2)c2oc3ccccc3c2n1	D3 antag inconclusive
CCc1nnc(N2CCN(c3ncnc4c3oc3ccccc34)CC2)s1	none
Brc1cc2c(cc1C1Nc3ccccc3C3C=CCC31)OCO2 (configuration not stated)	none
CSc1ccc(/C=N/Nc2ccc(F)cc2)cc1	none (no result: D3 antag, PI5P4Ka inh, DRD3 agonist, PI4K2A inh)
COC(=O)c1[nH]c2ccc(C)cc2c1NS(=O)(=O)c1ccc(F)c(C)c1	D3 antag -51
FC(F)(F)c1cccc(-n2c(SCc3cccc(Br)c3)nnc2-c2cccnc2)c1	none (no result: D3 antag, PI5P4Ka inh, DRD3 agonist, PI4K2A inh)
COc1ccc(-c2nnc(SCC#CCO)o2)cc1OC	PI5P4Ka inh -56
